Screens as filed in PubChem BioAssay.
The list is not random: actives were taken first. Their share in the collection is about 4.1%.
Peg3 prom inh – Peg3 promoter activity inhibition; AID 588405; HeLa PEG-Prom luciferase reporter, luminescence, overnight; 360,000 tested, 1.7% active; inhibition, % at 20 µM;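 active = inhibition of at least 50% at 20 µM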
TWEAK-Fn14 inh – TWEAK-Fn14 signaling inhibition | TWEAK-stimulated Fn14 reporter cells, luciferase luminescence, 8 h | AID 1159606 | 360,000 tested, 2% active | inhibition, % at 10 µM; in the data active = inhibition above about 50%
LMP1 NFkB inh – inhibitors of Epstein-Barr LMP1-induced NF-kappaB reporter; LMP1-induced NF-kappaB luciferase reporter cells, luminescence; inhibition, % at 12.5 µM; 350,000 tested, 0.69% active; in the data active = inhibition above about 41%;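 also: 0% = neutral control wells and 100% = reference inhibitor control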
Shn3 inh set2 – inhibitors of Schnurri-3 3'UTR reporter in osteoblasts; Clone20 osteoblast Shn3 3'UTR firefly luciferase, 24 h; inhibition, % at 12.5 µM; 360,000 tested, 0.52% active;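 active = mean inhibition of at least 75% with every replicate also reaching 75%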;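 also: 0% = median of neutral control wells and 100% = pilot-screen positive control compound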
MITF TRPM1 inh – reduces MITF-dependent TRPM1 promoter luciferase signal; inhibition, % at 12.5 µM; SK-MEL-5 TRPM1 promoter luciferase, 24 h; 330,000 tested, 0.83% active;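 active = mean inhibition across replicates of 60% or more, whatever share of single replicates reaches that level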
TROY NFkB inh – blocks TROY-dependent signaling in reporter cells | Q293 LMP1-TROYcd NF-kB luciferase reporter, 4 h | inhibition, % at 10 µM | 360,000 tested, 0.98% active;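 active = compounds whose plate-normalised and pattern-corrected inhibition of the luciferase reporter signal at the single screening dose is 50% or more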
Active calls of the source: *; / = no result shown.

SMILES	Peg3 prom inh	TWEAK-Fn14 inh	LMP1 NFkB inh	Shn3 inh set2	MITF TRPM1 inh	TROY NFkB inh
O=C(Nc1nc(-c2ccccn2)cs1)c1cccc(-n2cnnn2)c1	39.9	-7.7	29.9	97.6*	41.8	-5.2
Cc1ccc2nc(-c3ccc(S(=O)(=O)N4CCCCC4)cc3)cn2c1	-133.3	30.0	-21.0	1.1	-16.1	51.9*
CCN(CC(=O)Nc1c(F)cccc1F)C(=O)c1cccc(S(=O)(=O)N2CCCc3ccccc32)c1	23.8	2.3	-5.8	24.6	9.9	-1.6
CCn1cnc2c([N+](=O)[O-])c(NS(=O)(=O)c3ccc(C)cc3)ccc21	7.5	-5.6	11.8	-5.8	2.7	-8.6
Cc1nc(N2CCN(c3ccccn3)CC2)c2c(C)c(C(=O)Nc3c(F)cc(F)cc3Br)sc2n1	22.5	64.8*	8.5	50.4	-6.5	28.2
COc1cc(OC)c(C2C(C#N)=C(C)NC(C)=C2C#N)c(C(=O)O)c1	-6.0	-0.5	5.6	11.8	1.6	0.9
CCN(CC)C(=O)CSc1n[nH]c(=S)n1N	-5.0	84.0*	-5.3	-2.1	-10.7	7.2
COCCc1ccc(OC2(C)CCN(Cc3cccn3-c3nccs3)C2)cc1 (centres undefined)	-6.7	-4.1	/	6.8	/	-13.7
COc1ccc(N(C(=O)c2cccnc2)S(=O)(=O)c2ccc(F)cc2)cc1	8.6	21.2	8.5	-9.7	/	11.9
C=CCN1C=C/C(=C\C=C(C#N)C#N)c2ccccc21	10.8	19.5	2.4	5.2	11.3	-4.3
O=C(/C=C1\NC2(CCCC2)Cc2ccccc21)C(=O)N/N=C/c1ccc(O)c(O)c1	57.1*	25.4	-15.6	50.2	19.7	-16.1
c1ccc(-c2cn3nc(-c4ccccc4)sc3n2)cc1	44.8	86.0*	9.1	65.9	6.7	61.3*
Cc1ccccc1N(C(=O)c1snc(C(N)=O)c1N)C(C(=O)NC1CCCCC1)c1ccc(O)cc1 (centres undefined)	43.9	39.3	40.8*	30.7	-5.1	-7.0
Cc1ccc[n+](CC(=O)Nc2nc3ccccc3s2)c1	-11.7	63.5*	-0.2	2.1	10.3	81.5*
CC(C)C(CCNC1CCN(C)CC1)c1ccc(Cl)cc1 (centres undefined)	100.1*	1.3	-22.6	11.0	89.8*	-15.0
CS(=O)(=O)Nc1ccccc1C(=O)NCC1(N2CCCCC2)CCCCC1	7.2	3.0	46.7*	4.4	4.8	7.0
CN(C(=O)c1ccc(NC(=O)Cc2cccc(NC(=O)C3CCN(C(=O)C4CC4)CC3)c2)cc1)C1CC1	-44.0	0.8	3.8	-3.5	-5.5	-9.1
O=C1CC(Sc2nnnn2-c2ccccc2)C(=O)N1c1cccc(Cl)c1 (centres undefined)	115.9*	-13.9	-7.4	89.7*	16.0	8.7
CC(=O)N1CCOc2ccc(S(=O)(=O)NCc3ccc(Cl)cc3)cc21	-3.3	1.8	-5.0	23.0	-0.6	-7.3
Nc1nccc(-c2ccc(-n3cnc4ccccc43)cc2)n1	-126.7	52.8*	38.1	-3.5	-38.1	25.9
CC(=O)n1cc(C(C[N+](=O)[O-])SCCN)c2ccccc21 (centres undefined)	46.5	11.3	21.9	43.3	86.5*	-8.4
COc1ccc(/C(C)=N/NC2=NCCN2)cc1Cl	6.8	8.5	1.0	26.8	2.2	-9.0
Cc1cc(N2CCOCC2)n2ncc(-c3ccc(Cl)cc3)c2n1	-166.6	82.4*	-21.2	-2.2	-29.7	78.7*
Cc1cccc(N(CC(=O)NCc2ccco2)C(=O)CCC(=O)Nc2nccs2)c1C	-0.4	1.2	5.7	7.1	0.8	-44.6
c1cc(CNc2ccc3c(c2)OCCO3)ccn1	-6.8	81.5*	20.6	/	10.2	61.7*
SMILES	Peg3 prom inh	TWEAK-Fn14 inh	LMP1 NFkB inh	Shn3 inh set2	MITF TRPM1 inh	TROY NFkB inh
CCc1ccc2oc(-c3ccc(OC)cc3)cc(=Nc3cccc(C(=O)O)c3)c2c1	-240.3	85.4*	11.0	17.0	-19.6	65.0*
O=C(O)c1nn(CC(=O)N(C2CCCCC2)C2CCCCC2)c(=O)c2ccccc12	4.9	8.3	2.9	-1.6	-2.5	10.6
COC(=O)c1cc(=O)n(Cc2ccc(OC)c(OC)c2)c(=Nc2ccc(F)cc2)s1	81.2*	65.1*	9.7	16.6	15.7	28.4
O=C(Nc1nccs1)C(c1ccccc1)N1CCCC1 (centres undefined)	-2.1	86.2*	-5.6	-15.9	-4.9	6.7
C/C(=N\Nc1nc2ccccc2[nH]1)c1ccc(C)o1	-221.0	-4.0	-19.9	-52.4	-3.5	13.8
CCCCn1c(SCC(N)=O)nc2ccc(N3CCOCC3)cc2c1=O	2.3	2.7	-1.8	-7.6	0.5	-5.7
